From PubChem BioAssay AID1159580 (chemical genetic matrix, 2015)
“And” between values parts separate entries of the source, which are not always exact repeats. Equal values may be shown once. Hit rate of the full screen: of about 5,500 compounds, about 2,000 (36%) were called active. Another 18% or so got no clear call; they are omitted. Cut-off read from the data, not from the text of the source: active = normalized growth mostly below about 0.91 (no sharp cut-off); inconclusive = no clear call, values can overlap the other calls; inactive = mostly above about 0.92. The list shows a part of the results.

Test: chemical genetic growth profiling, strain panel (AID 1159580);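 note: tested at 20 µM; growth read once vehicle control cultures reached saturation at 30 °C; 1 = growth at the plate median or of vehicle wells; lower values mean less growth of the strain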
Conditions: S. cerevisiae deletion strains, growth OD

Measured: normalized growth

CCCCCCc1ccc(O)cc1O
active: locus YAL013W, strain DEP1, stronger effect = lower value 0.677 | locus YAL026C, strain drs2, stronger effect = lower value 0.747 | locus YBR009C, strain hhf1, stronger effect = lower value 0.788 | locus YBR023C, strain chs3, stronger effect = lower value 0.89 | locus YBR231C, strain swc5, stronger effect = lower value 0.865 | locus YCL011C, strain gbp2, stronger effect = lower value 0.896 | locus YCL016C, strain dcc1, stronger effect = lower value 0.912 | locus YCL029C, strain bik1, stronger effect = lower value 0.877 | locus YCL061C, strain MRC1, stronger effect = lower value 0.906 | locus YDL192W, strain arf1, stronger effect = lower value 0.798 | locus YDR101C, strain arx1, stronger effect = lower value 0.84 | locus YDR137W, strain rgp1, stronger effect = lower value 0.608 | locus YDR159W, strain sac3, stronger effect = lower value 0.525 | locus YDR318W, strain mcm21, stronger effect = lower value 0.794 | locus YDR388W, stronger effect = lower value 0.868 | locus YDR392W, strain spt3, stronger effect = lower value 0.283 | locus YDR502C, strain sam2, stronger effect = lower value 0.814 | locus YEL003W, strain gim4, stronger effect = lower value 0.911 | locus YER155C, strain BEM2 (second series), stronger effect = lower value 0.642 | locus YER155C, strain BEM2, stronger effect = lower value 0.875 | locus YGL078C, strain dbp3, stronger effect = lower value 0.885 | locus YGL086W, strain mad1, stronger effect = lower value 0.783 | locus YGL173C, strain kem1, stronger effect = lower value 0.883 | locus YGL248W, strain PDE1, stronger effect = lower value 0.868 | locus YGL253W, strain hxk2, stronger effect = lower value 0.893 | locus YGR135W, strain pre9, stronger effect = lower value 0.85 | locus YGR252W, strain gcn5, stronger effect = lower value 0.752 | locus YHR013C, strain ard1, stronger effect = lower value 0.822 | locus YHR030C, strain SLT2, stronger effect = lower value 0.804 | locus YHR079C, strain IRE1 (second series), stronger effect = lower value 0.832 | locus YHR142W, strain chs7, stronger effect = lower value 0.838 | locus YHR200W, strain rpn10, stronger effect = lower value 0.903 | locus YIL125W, strain kgd1, stronger effect = lower value 0.88 | locus YIR030C, strain dcg1, stronger effect = lower value 0.917 | locus YJL095W, strain BCK1 (second series), stronger effect = lower value 0.887 | locus YJL095W, strain BCK1, stronger effect = lower value 0.737 and 0.818 | locus YJL129C, strain trk1, stronger effect = lower value 0.85 | locus YJL164C, strain tpk1, stronger effect = lower value 0.841 | locus YJL166W, strain qcr8, stronger effect = lower value 0.85
inactive: locus YAL021C, strain ccr4, stronger effect = lower value 0.955 | locus YAL030W, strain snc1, stronger effect = lower value 0.961 | locus YBL061C, strain skt5, stronger effect = lower value 0.927 | locus YBR021W, strain FUR4, stronger effect = lower value 0.977 | locus YBR171W, strain sec66, stronger effect = lower value 0.973 | locus YBR229C, strain ROT2, stronger effect = lower value 0.967 | locus YBR279W, strain paf1, stronger effect = lower value 0.968 | locus YCL069W, strain vba3, stronger effect = lower value 0.972 | locus YCR088W, strain abp1, stronger effect = lower value 0.939 | locus YDL005C, strain med2, stronger effect = lower value 0.988 | locus YDL035C, strain GPR1, stronger effect = lower value 0.872 | locus YDL040C, strain nat1, stronger effect = lower value 0.973 | locus YDL074C, strain BRE1, stronger effect = lower value 0.786 | locus YDL101C, strain DUN1, stronger effect = lower value 0.95 | locus YDL185W, strain tfp1, stronger effect = lower value 0.956 | locus YDR001C, strain nth1, stronger effect = lower value 0.975 | locus YDR069C, strain doa4, stronger effect = lower value 0.939 | locus YDR150W, strain NUM1, stronger effect = lower value 0.942 | locus YDR162C, strain NBP2, stronger effect = lower value 0.884 | locus YDR195W, strain ref2 1.12 | locus YDR297W, strain sur2, stronger effect = lower value 0.948 | locus YDR334W, strain swr1, stronger effect = lower value 0.988 | locus YDR335W, strain msn5, stronger effect = lower value 0.96 | locus YEL037C, strain rad23, stronger effect = lower value 0.976 | locus YEL061C, strain CIN8 (second series), stronger effect = lower value 0.983 | locus YEL061C, strain CIN8, stronger effect = lower value 0.943 | locus YER015W, strain faa2, stronger effect = lower value 0.978 | locus YER016W, strain bim1, stronger effect = lower value 1.05 | locus YER110C, stronger effect = lower value 0.987 | locus YER111C, strain swi4, stronger effect = lower value 0.976 | locus YER167W, strain BCK2, stronger effect = lower value 0.923 | locus YFR010W, strain ubp6, stronger effect = lower value 0.971 | locus YGL167C, strain pmr1, stronger effect = lower value 0.981 | locus YGL227W, strain vid30, stronger effect = lower value 0.977 | locus YGL240W, strain doc1, stronger effect = lower value 0.899 | locus YGR078C, strain PAC10, stronger effect = lower value 0.882 | locus YHR027C, strain rpn1, stronger effect = lower value 0.966 | locus YHR079C, strain IRE1, stronger effect = lower value 0.862 | locus YHR094C, strain hxt1, stronger effect = lower value 0.964 | locus YHR129C, strain ARP1, stronger effect = lower value 0.949 | locus YIL066C, strain RNR3, stronger effect = lower value 0.967 | locus YIL073C, strain SPO22, stronger effect = lower value 0.811 | locus YJL092W, strain hpr5, stronger effect = lower value 0.943 | locus YJL115W, strain asf1, stronger effect = lower value 0.993 | locus YJL134W, strain LCB3, stronger effect = lower value 0.96 | locus YJL154C, strain vps35, stronger effect = lower value 0.993 | locus YJL168C, strain set2, stronger effect = lower value 0.947 | locus YJL187C, strain SWE1 (second series), stronger effect = lower value 0.931
